# Inconclusive results are not listed. A call without a number means that no potency is given here. The source made the active and inactive calls. The call rests on the fitted dose curve; in most records, active means well fitted curve in the direction sought with a large enough effect; inconclusive means small, poorly fitted or top-dose-only effect, or another doubt; inactive means no such curve, though single readings can be large; an effect the other way counts as inactive or inconclusive.
# Legend:
# [1] = qHTS to identify inhibitors of the type 1 interferon - major histocompatibility complex class I in skeletal muscle: primary screen against the NCATS Mechanism Interrogation Plate v5.0 (MIPE) Libary (AID 1347411); further: nearly all actives have a fitted effect of over 65% in size; further: potency means the concentration at half of the fitted maximal effect
# Method in brief: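 HLA-B HiBit myoblasts, dexamethasone-free medium + 4 ng/ml IFN-b, 24 h compound, 11-pt 1:3 from 46 uM final. Readout: Nano-Glo HiBiT lytic luminescence after 10 min lysis, RT.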
# [2] = Primary qHTS for small molecule stabilizers of the endoplasmic reticulum resident proteome: Secreted ER Calcium Modulated Protein (SERCaMP) assay (AID 1508630)
# Method in brief: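 The SH-SY5Y reporter protocol was run at 3 concentrations up to 38.3 uM (primary) or 11 concentrations (follow-up): 16 h compound, 100 nM thapsigargin for 4 h, then extracellular luciferase luminescence.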
# [3] = target: Calcium and integrin-binding protein 1 (Homo sapiens) (UniProt Q99828); test: Primary qHTS for Identification of Calcium Integrin Binding Protein 1 (CIB1) Competitor (AID 1508620);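 further: GST tagged CIB1 binding a fluorescein labelled alphaIIb integrin peptide tracer; top concentration of the series differs between compounds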
# Calcium and integrin-binding protein 1 (Homo sapiens), sequence (Q99828 whole entry, looked up): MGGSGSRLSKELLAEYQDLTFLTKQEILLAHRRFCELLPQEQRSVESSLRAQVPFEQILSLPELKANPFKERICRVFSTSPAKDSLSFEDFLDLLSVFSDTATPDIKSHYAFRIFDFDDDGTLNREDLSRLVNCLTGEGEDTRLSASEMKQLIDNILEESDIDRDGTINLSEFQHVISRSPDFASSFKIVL
# Method in brief: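 Fluorescence polarization competition: GST-tagged CIB1 (1 uM final) preincubated with compound 15 min at room temperature, then FITC-labelled alphaIIb peptide (100 nM final) added. After 15 min at room temperature, polarization read at Ex 480/Em 540.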
# [4] = target: Calcium and integrin-binding protein 1 (Homo sapiens) (UniProt Q99828); test: Confirmatory qHTS for Identification of Calcium Integrin Binding Protein 1 (CIB1) Competitor (AID 1508617); further: nearly all actives have a fitted effect of over 65% in size; further: potency means the concentration at half of the fitted maximal effect
# Method in brief: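 Binding competition between test compounds and fluorescent alphaIIb peptide for 1 uM CIB1-GST is monitored by FP at 480/540 nm. Final compound range is up to 114 uM; unlabeled peptide serves as reference competitor.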
# [5] = Validation qHTS assay for inhibitors of Activation Induced Cytidine Deaminase (AID): UDG Counterscreen signal (AID 1347427)
# Method in brief: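 Fluorescence at 560 nm excitation, 665 nm emission reports UDG signal after 250 mM NaOH (2x) addition and 30 min. Enzymes (AID 1 uM, UDG 2 U/mL, at 4/3x) preincubated 10 min with compound, then 4 h with 4x 250 nM DJC20/DJC23 substrate at room temperature.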
# [6] = target: Single-stranded DNA cytosine deaminase (Homo sapiens) (UniProt Q9GZX7); test: Validation qHTS assay for inhibitors of Activation Induced Cytidine Deaminase (AID): AID signal (AID 1347429)
# Single-stranded DNA cytosine deaminase (Homo sapiens), sequence (Q9GZX7 whole entry, looked up): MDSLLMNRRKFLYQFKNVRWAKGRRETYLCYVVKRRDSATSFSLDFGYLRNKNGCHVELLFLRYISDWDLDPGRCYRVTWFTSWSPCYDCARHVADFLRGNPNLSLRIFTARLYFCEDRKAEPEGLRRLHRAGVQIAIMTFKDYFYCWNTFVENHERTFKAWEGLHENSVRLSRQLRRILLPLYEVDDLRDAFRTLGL
# Method in brief: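 AID+UDG coupled FRET deamination; cpds up to 114 uM final; DJC20/DJC23 substrate, 4 hr RT; NaOH stop, 30 min RT; read Ex 540/Em 590.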
# [7] = Primary qHTS for inhibitors of La Crosse Virus (LACV) - induced cell death in SH-SY5Y cells (AID 1508616);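 further: top concentration of the series differs between compounds; higher means more rescue of cells from virus-induced death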
# Method in brief: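 Cytopathicity rescue screen: compounds pinned onto SH-SY5Y cells, which are then infected with LACV (MOI 0.01) and held 6 days at 37C. Percent activity is scaled between infected DMSO control and uninfected DMSO control.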
# [8] = Counterscreen qHTS for small molecule stabilizers of the endoplasmic reticulum resident proteome: GLuc-NoTag assay (AID 1508627);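 further: SH-SY5Y cells given compound then 100 nM thapsigargin to empty ER calcium; series mostly up to about 76 µM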
# Method in brief: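 Counterscreen line: SH-SY5Y-GLuc-NoTag. Seed, 5 h; compound, 19 h; thapsigargin 100 nM, 4 h; 37C/5% CO2. Readout: secreted GLuc luminescence, coelenterazine 0.07x final, no lysis.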
smiles,measurement,setting,value
COc1ccc([C@@H]2CNC(=O)C2)cc1OC1CCCC1,Potency,[1],inactive
same,outcome,[2],inactive
C=CC(=O)Nc1cccc(Nc2nc(NC3CCC(N(C)C)CC3)nc3c2ncn3C(C)C)c1 (stereo not drawn),Potency,[3],inactive
CC(C)N1[N]C(=C2C=c3cc(O)ccc3=N2)c2c(N)ncnc21,Potency,[3],inactive
c1cc(N[C@@H]2CCNC2)nc(-c2cnc3ccc(-c4cn[nH]c4)cn23)c1,Potency,[1],0.829 µM (active)
same,outcome,[2],inactive
Cc1coc2c1C(=O)C(=O)c1c-2ccc2c(C)cccc12,Potency,[4],39.8 µM (active)
same,Potency,[3],inactive
NS(=O)(=O)OC[C@@H]1C[C@@H](n2ccc3c(N[C@H]4CCc5ccccc54)ncnc32)C[C@H]1O,Potency,[3],inactive
N#CC(=C(O)c1ccc(Cl)cc1Cl)c1nc2cc(Cl)ccc2c(=O)[nH]1,Potency,[3],inactive
CCN(CC)CCCCNc1ncc2c(n1)N(C)C(=O)N(c1c(Cl)c(OC)cc(OC)c1Cl)C2,Potency,[3],inactive
C#CCC(Cc1cnc2nc(N)nc(N)c2n1)c1ccc(C(=O)N[C@@H](CCC(=O)O)C(=O)O)cc1 (stereo partly drawn),Potency,[1],inactive
same,outcome,[2],inactive
O=c1[nH]c(=O)n([C@H]2C[C@@H](O)[C@@H](CO)O2)cc1C=CBr,outcome,[5],inactive
same,outcome,[6],inactive
same,outcome,[7],inactive
same,Potency,[3],inactive
same,outcome,[2],inactive
CC(C)[C@H](CO)Nc1nc(Nc2cccc(Cl)c2)c2ncn(C(C)C)c2n1,Potency,[1],16.5 µM (active)
same,Potency,[3],inactive
same,outcome,[2],inactive
C[C@]12CCC(=O)C=C1[C@@H]1CC1[C@H]1[C@H]3[C@@H]4C[C@H]4[C@@]4(CCC(=O)O4)[C@@]3(C)CC[C@H]12 (stereo partly drawn),Potency,[3],inactive
CN(C)c1ccc(C(=O)NCCCCCCC(=O)NO)cc1,Potency,[3],inactive
CN1CCCN(C(=O)c2cccc(-c3ccc(C=C4C(=O)Nc5ccc(Cl)cc54)o3)c2)CC1,Potency,[4],35.5 µM (active)
same,outcome,[2],inactive
NC(=O)c1ncn([C@@H]2O[C@H](CO)[C@@H](O)[C@@H]2O)c1O,Potency,[4],inactive
same,Potency,[3],inactive
same,outcome,[2],inactive
CN[C@H](CC(C)C)C(=O)N[C@H]1C(=O)N[C@@H](CC(N)=O)C(=O)N[C@@H]2C(=O)N[C@H]3C(=O)N[C@H](C(=O)N[C@H](C(=O)O)c4cc(O)cc(O)c4-c4cc3ccc4O)[C@H](O)c3ccc(c(Cl)c3)Oc3cc2cc(c3O[C@@H]2O[C@H](CO)[C@@H](O)[C@H](O)[C@@H]2O[C@H]2C[C@](C)(N)[C@H](O)[C@H](C)O2)Oc2ccc(cc2Cl)[C@H]1O,outcome,[5],inactive
same,outcome,[6],inactive
same,outcome,[7],inactive
same,Potency,[3],inactive
CCOc1cc2c(c(F)c1OCC)C(=N)N(CC(=O)c1cc(N3CCOCC3)c(OC)c(C(C)(C)C)c1)C2,Potency,[1],14.7 µM (active)
same,outcome,[2],inactive
c1coc(CNc2ncnc3nc[nH]c23)c1,Potency,[1],inactive
same,outcome,[2],inactive
Cn1cnc(=N)c2[nH]cnc21,Potency,[1],inactive
same,outcome,[2],inactive
C[C@@H](NCc1cc2ccccc2[nH]1)c1cccc2ccccc12,Potency,[4],inactive
C=CC[C@@H]1C=C(C)C[C@H](C)C[C@H](OC)[C@H]2O[C@@](O)(C(=O)C(=O)N3CCCC[C@H]3C(=O)O[C@H](C(C)=C[C@@H]3CC[C@H](O)[C@H](OC)C3)[C@@H](C)[C@@H](O)CC1=O)[C@@H](C)C[C@@H]2OC,outcome,[8],inactive
NC[C@H]1O[C@H](O[C@H]2[C@@H](O)[C@@H](O[C@H]3O[C@H](CO)[C@@H](O)[C@H](N)[C@@H]3O)[C@H](N)C[C@@H]2N)[C@H](N)C[C@H]1O,Potency,[3],inactive
same,outcome,[2],inactive
C=C1C(=CC=C2CCC[C@]3(C)[C@@H]([C@H](C)CCCC(C)(C)O)CC[C@@H]23)C[C@@H](O)C[C@@H]1O,Potency,[3],inactive
same,outcome,[2],inactive
O=C(NCc1ccccc1)[C@H](Cc1ccccc1)NC(=O)[C@@H]1O[C@@H]1C(=O)NCCc1ccc(O)cc1,Potency,[3],inactive
same,outcome,[2],inactive
CN[C@H]1[C@@H](O)[C@@H]2O[C@@H]3O[C@H](C)CC(=O)[C@]3(O)O[C@@H]2[C@@H](NC)[C@H]1O,Potency,[3],inactive
same,outcome,[2],inactive
C#C[C@]1(O)CC[C@@H]2[C@@H]3CCc4cc(O)ccc4[C@H]3CC[C@@]21C,Potency,[3],inactive
same,outcome,[2],inactive
C=CC(=O)Nc1cc(NC(=O)c2ccc(C)c(NC(=O)c3ccno3)c2)cc(C(F)(F)F)c1,Potency,[3],inactive
same,outcome,[2],inactive
Cc1ccc([N+](=O)[O-])cc1S(=O)(=O)N(C)N=Cc1cnc2ccc(Br)cn12,Potency,[3],inactive
same,outcome,[2],inactive
O=C(NC1CC1)c1cccc(-c2ccc3c(NC(=O)C4CC4)n[nH]c3c2)c1,Potency,[3],inactive
same,outcome,[2],inactive
CCNC(=O)Nc1ccc(-c2nc3c(c(N4CCOC[C@H]4C)n2)CCN(C2COC2)C3)cc1,Potency,[3],inactive
same,outcome,[2],inactive

# Source: PubChem BioAssay (NCATS)
